Test results taken from the antibiotic and cytotoxicity screens of Wong et al. (2023).
About 1,500 (3.8%) of roughly 39,000 compounds were called active. Shown is part of a subset that was picked to be rich in actives.

These compounds were tested on HSkMC (human skeletal muscle cells) (assay: cytotoxicity call (relative viability < 0.9)). Settings: 10 µM.

Structure (SMILES) | cytotoxicity call
C[C@H](CCC(=O)O)[C@H]1CC[C@H]2[C@@H]3CC=C4C[C@@H](O)CC[C@]4(C)[C@H]3CC[C@]12C [3beta-HYDROXYCHOL-5-ENIC ACID ] | inactive
CO[C@H]1/C=C/C[C@H](C)[C@@H](C)S(=O)(=O)NC(=O)c2ccc3c(c2)N(C[C@@H]2CC[C@H]21)C[C@@]1(CCCc2cc(Cl)ccc21)CO3 | active
C[C@@H]1CN([C@@H](C)CO)C(=O)c2cccc(NS(=O)(=O)c3ccc(Cl)cc3)c2O[C@@H]1CN(C)Cc1ccc(-c2ccccc2)cc1 | active
C[C@H](CO)N1C[C@H](C)[C@@H](CN(C)C(=O)Nc2ccc(F)cc2)OCCCC[C@H](C)Oc2ccc(NC(=O)Nc3cccc4ccccc34)cc2C1=O | inactive
CNC(=O)C[C@@H]1CC[C@H]2[C@@H](COC[C@@H](O)CN2C(=O)c2ccc3c(c2)OCO3)O1 | inactive
O=C(O)CC(O)(CC(=O)O)C(=O)O.[LiH].[LiH].[LiH] | inactive
C[C@@H]1CN([C@@H](C)CO)C(=O)c2cc(NC(=O)NC3CCCCC3)ccc2O[C@@H](C)CCCCO[C@H]1CN(C)Cc1ccc(C(F)(F)F)cc1 | inactive
COc1ccc(S(=O)(=O)Nc2ccc3c(c2)C(=O)N([C@H](C)CO)C[C@@H](C)[C@H](CN(C)Cc2ccc(Cl)c(Cl)c2)O3)cc1 | active
COc1ccc(CN(C)C[C@@H]2OCCCC[C@@H](C)Oc3ccc(NC(=O)Nc4cccc5ccccc45)cc3C(=O)N([C@H](C)CO)C[C@@H]2C)cc1 | inactive
C[C@@H]1CCCCO[C@@H](CN(C)C(=O)Nc2ccc3c(c2)OCO3)[C@@H](C)CN([C@@H](C)CO)C(=O)c2cc(NC(=O)NC3CCCCC3)ccc2O1 | inactive
CC(C)NC(=O)Nc1ccc2c(c1)CC(=O)N([C@H](C)CO)C[C@H](C)[C@@H](CN(C)S(=O)(=O)c1cccs1)O2 | inactive
COc1ccc(S(=O)(=O)Nc2ccc3c(c2)CC(=O)N([C@H](C)CO)C[C@H](C)[C@H](CN(C)Cc2ccc(Cl)c(Cl)c2)O3)cc1 | active
C[C@H]1CN([C@@H](C)CO)C(=O)c2cc(NC(=O)Nc3ccc(C(F)(F)F)cc3)ccc2O[C@H]1CN(C)C(=O)Nc1ccc2c(c1)OCO2 | inactive
COc1cc(N2CCC(N)CC2)ccc1Nc1ncc(Cl)c(-c2c[nH]c3ccccc23)n1 | active
C[C@@H]1CN([C@@H](C)CO)C(=O)c2cc(NC(=O)CCCN(C)C)ccc2O[C@H]1CN(C)Cc1ccc2c(c1)OCO2 | inactive
Cc1ccc(S(=O)(=O)N(C)C[C@H]2Oc3ccc(NS(=O)(=O)c4ccc(F)cc4)cc3CC(=O)N([C@H](C)CO)C[C@H]2C)cc1 | inactive
C[C@@H]1CN([C@@H](C)CO)C(=O)c2cc(NC(=O)Nc3cccc4ccccc34)ccc2O[C@@H](C)CCCCO[C@H]1CN(C)Cc1ccccc1 | inactive
C[C@H]1CN([C@@H](C)CO)C(=O)Cc2cc(NC(=O)C3CCCCC3)ccc2O[C@@H]1CN(C)C(=O)Nc1ccc(C(F)(F)F)cc1 | inactive
C[C@H]1CN([C@@H](C)CO)C(=O)c2cc(NS(=O)(=O)c3ccc(Cl)cc3)ccc2O[C@@H]1CN(C)Cc1ccc(C(F)(F)F)cc1 | active
CC(C)CCC[C@@H](C)[C@H]1CC[C@H]2[C@@H]3C[C@@H](O)[C@@]4(O)C[C@@H](O)CC[C@]4(C)[C@H]3CC[C@]12C [CHOLESTAN-3beta,5alpha,6beta-TRIOL ] | active
C[C@@H]1CN([C@H](C)CO)C(=O)c2cc(NC(=O)Nc3cccc4ccccc34)ccc2O[C@@H]1CN(C)C(=O)NC1CCCCC1 | inactive
COC(=O)C1=C(C#N)NC(C)=C(C(=O)OC(C)C)C1c1cccc([N+](=O)[O-])c1 (stereo not drawn) | inactive

Structure (SMILES) | cytotoxicity call
CO[C@@H]1CN(C)C(=O)c2cc(NC(=O)C3CC3)ccc2OC[C@H](C)N(C(=O)Cc2ccccn2)C[C@@H]1C | inactive
CC(C)CCCC(C)C1CCC2C3CC(=O)C4CC(O)CCC4(C)C3CCC12C (stereo not drawn) [5alpha-CHOLESTAN-3beta-OL-6-ONE ] | inactive
COc1ccc2c3c(n(c2c1)C)[C@@H](CO)N(Cc1ccccc1)C[C@]13CCN(CC1)C(=O)Nc1cccc(c1)F | inactive
O=C(CCNCCO)c1ccccc1 | inactive
C[C@H](CO)N1C[C@H](C)[C@H](CN(C)Cc2cccc(C(F)(F)F)c2)Oc2ncc(/C=C/c3ccccc3)cc2C1=O | active
CCn1c(N)c(C(N)=O)sc1=S | inactive
C[C@@H]1CN([C@@H](C)CO)S(=O)(=O)c2ccc(C#CC3(O)CCCC3)cc2O[C@H]1CN(C)C(=O)Nc1ccccc1 | inactive
NCC[C@H]1CC[C@@H](NC(=O)c2ccccc2F)[C@@H](CO)O1 | inactive
C[C@H](CO)N1C[C@H](C)[C@@H](CN(C)S(=O)(=O)c2cn(C)cn2)Oc2ccc(NS(=O)(=O)c3ccc(Cl)cc3)cc2CC1=O | inactive
C[C@@H]1CN([C@@H](C)CO)C(=O)c2c(c3ccccc3n2C)-c2ccccc2CO[C@@H]1CN(C)C(=O)Nc1cccc(Cl)c1Cl | inactive
C[C@@H]1CCCCO[C@H](CN(C)Cc2ccc(C(=O)Nc3ccccc3N)cc2)[C@@H](C)CN([C@@H](C)CO)C(=O)c2cc(NC(=O)Nc3ccc(C(F)(F)F)cc3)ccc2O1 | inactive
C[C@@H]1CN([C@@H](C)CO)C(=O)c2cc(NS(=O)(=O)c3ccc(F)cc3)ccc2O[C@@H]1CN(C)Cc1ccc(-c2ccccc2)cc1 | active
O=C(CCCCCCC(=O)Nc1ccc([C@H]2C[C@H](c3ccccc3)O[C@H](c3ccc(Oc4ccccc4)cc3)O2)cc1)NO | active
COCC(=O)N1CC[C@]2(CC1)CN(Cc1cccc(c1)OC)[C@H](CO)c1c2c2ccc(cc2n1C)OC | inactive
COc1ccc(S(=O)(=O)N(C)C[C@H]2OCCCC[C@H](C)Oc3ccc(NC(=O)Nc4ccc(C(F)(F)F)cc4)cc3C(=O)N([C@@H](C)CO)C[C@@H]2C)cc1 | inactive
COc1ccc(S(=O)(=O)Nc2ccc3c(c2)C(=O)N([C@H](C)CO)C[C@H](C)[C@@H](CN(C)Cc2ccc(C(F)(F)F)cc2)OCCCC[C@@H](C)O3)cc1 | active
CN1CCN(C)C2(CCN(C(=O)c3ccn[nH]3)CC2)C1=O | inactive
C[C@H]1CCCCO[C@@H](CN(C)Cc2ccccc2)[C@@H](C)CN([C@@H](C)CO)C(=O)c2cc(NC(=O)Nc3ccc(F)cc3)ccc2O1 | active
C[C@H]1CN([C@@H](C)CO)C(=O)Cc2cc(NC(=O)Nc3ccc(C(F)(F)F)cc3)ccc2O[C@H]1CN(C)Cc1ccc(C(=O)O)cc1 | inactive
CC(C)NC(=O)Nc1ccc2c(c1)CC(=O)N([C@@H](C)CO)C[C@H](C)[C@@H](CN(C)S(=O)(=O)c1ccc(Cl)cc1)O2 | inactive
COc1ccc(S(=O)(=O)N(C)C[C@H]2OCCCC[C@H](C)Oc3ccc(NC(=O)C4CCCCC4)cc3C(=O)N([C@H](C)CO)C[C@H]2C)cc1 | inactive
C[C@@H]1CN([C@@H](C)CO)C(=O)c2cc(NC(=O)Cc3ccccc3)ccc2O[C@@H](C)CCCCO[C@H]1CN(C)Cc1ccc(C(F)(F)F)cc1 | inactive
